L3MBTL1 block: inhibitors of human L3MBTL1; 230,000 tested, 0.66% active; Q9Y468; AlphaScreen L3MBTL1–H3K9me1 peptide binding; Potency, µM (titrated, usually from 57.1 µM), inactives show at the top dose activity, negative = inhibition, hits mostly inhibitors; AID 485360; note: % is set by controls: 0 for no effect and ±100 for the full control effect; nearly all actives have a fitted effect of over 60% in size
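L3MBTL1 (50 nM) pre-complexed 30 min with biotinylated H3(1-15)K9me1 peptide (75 nM), then compounds added for 30 min at room temperature; AlphaScreen streptavidin donor/nickel chelate acceptor beads (10 ug/mL final) read after 30 min dark incubation.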
JMJD2A Tudor inh: blocks the human JMJD2A Tudor domain; AlphaScreen JMJD2A-Tudor / H3K4me3 peptide binding; Potency, µM (highest dose often 114 µM), without a hit: top-dose activity change, negative = inhibition, most hits filed as inhibitors; 390,000 tested, 4.4% active; O75164; note: % is set by controls: 0 for no effect and ±100 for the full control effect; nearly all actives have a fitted effect of over 50% in size
G9a block: inhibitors of human histone lysine methyltransferase G9a; G9a H3K9 monomethylation, AlphaScreen, 2 h; AID 504332; 350,000 tested, 8.8% active; Potency, µM (highest dose often 102 µM), for inactives: at the highest dose activity, negative = inhibition, most hits filed as inhibitors; Q96KQ7; note: % is set by controls: 0 for no effect and ±100 for the full control effect; nearly all actives have a fitted effect of over 75% in size
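G9a (20 nM) preincubated 15 min RT with compounds, then 500 nM biotinylated H3K9 peptide and 20 uM SAM added; 2 h RT reaction. Monomethyl-H3K9 product detected by AlphaScreen with anti-H3K9me1 antibody, streptavidin donor and anti-rabbit IgG acceptor beads.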
HP1b chromo inh: blocks HP1-beta chromodomain binding to methylated histone tails; Potency, µM (highest dose often 114 µM), without a hit: at the top dose activity change, negative = inhibition, hits mostly inhibitors; 390,000 tested, 0.56% active; AlphaScreen HP1-beta / biotin-H3K9me3 peptide binding; AID 540317; P83916; note: nearly all actives have a fitted effect of over 70% in size
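AlphaScreen: HP1-beta (50 nM) preformed 30 min with biotin-H3(1-18)K9me3 peptide (50 nM) in PBS pH 7.4, 0.01% Tween-20. Compound added for 30 min at RT, then streptavidin donor/nickel chelate acceptor beads (10 ug/mL) for 30 min.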
Sfp inh: Sfp phosphopantetheinyl transferase inhibition. Biochemical Sfp PPTase activity, qHTS. Potency, µM, for the others: largest response in the series, negative = inhibition, hits mostly inhibitors. 310,000 tested, 3.5% active;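 note: the enzyme is Sfp with the accession as filed and its product quenches rhodamine fluorescence; 0% = enzyme reaction without inhibitor and -100% = no enzyme wells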
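After 15 min at room temperature with compound, 15 nM Sfp received 5 uM rhodamine-CoA plus 12.5 uM BHQ-2-ybbR (50 mM Hepes pH 7.6, 10 mM MgCl2). Rate came from the fluorescence difference over 30 min, ex 525/em 598 nm.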
BAZ2B inh: BAZ2B (human) inhibition. 360,000 tested, 4.4% active. Potency, µM (titrated, usually from 114 µM), for the others: at the top dose activity change, negative = inhibition, hits mostly inhibitors. AID 504333. AlphaScreen BAZ2B-H3K14Ac peptide displacement. Q9UIF8; note: % is set by controls: 0 for no effect and ±100 for the full control effect; nearly all actives have a fitted effect of over 60% in size
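Compounds, titrated to a top concentration of 110 uM, were incubated 30 min at room temperature with preformed BAZ2B/acetyl-K14 H3 peptide complex (50 nM each). Proximity signal was measured by AlphaScreen after 20 min with beads.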
An asterisk follows results filed as active; ? = inconclusive; / = no result given; ! = not confirmed by another sample; [ ] = dose if it differs, or a comment. A selection: hits, their analogues and other compounds. The true share with any hit is near 12%. Calls come from the whole dose curve; as a rule, active = well fitted curve in the direction sought with a large enough effect; inconclusive = small, poorly fitted or top-dose-only effect, or another doubt; inactive = no such curve, though single readings can be large; an effect the other way counts as inactive or inconclusive. Potency is the fitted concentration of half-maximal effect.

SMILES | L3MBTL1 block | JMJD2A Tudor inh | G9a block | HP1b chromo inh | Sfp inh | BAZ2B inh
CN(C)c1ccc(NS(=O)(=O)c2cc3c4c(c2)CC(=O)N4CCC3)cc1 | / | ? | / | ? | -13% | 45µM*
C=CCOc1ccc(CNn2cn[nH]c2=S)cc1 | 5% | 32µM* | 20µM* | 25% | -7% | -2%
CCOc1ccc(NC(=O)c2ccc3c(c2)CCN3S(=O)(=O)c2ccc(Cl)cc2)cc1 | / | -15% | 2%[59 µM] | 33% | / | -9%
Cc1ccc(CCN2CC(C(=O)NCCCN(C)Cc3ccccc3)CC2=O)cc1 (centres undefined) | 6% | -2% | / | 31% | -5% | 0%
COc1cccc(NC(=O)N(Cc2c[nH]c3ccccc23)C2CCCCCC2)c1 | / | -34% | -29%[59 µM] | 27% | / | /
c1c(CC2CCCC2)nnn1C[C@H]1CC[C@@H]([C@@H]2CC[C@H](Cn3cc(CC4CCCC4)nn3)O2)O1 | 6% | -8% | 40µM* | 31% | 1% | -26%
COC(=O)c1c(NC(=O)CCC(=O)O)sc2c1CCCCC2 | -15% | -9% | ? | -14% | 0% | -17%
O=c1c2cc3c(cc2n(Cc2ccc(F)cc2)c(=O)n1Cc1nc(-c2ccccc2)no1)OCO3 | / | 12% | 2%[59 µM] | 45% | / | -4%
COc1ccc(C(=O)Nc2cc(OC)cc3cccnc23)cc1 | / | 5% | 6%[2.33 µM] | 52% | -11% | -7%
COCCNC(=O)CCn1c(=O)c2cc(OC)c(OC)cc2n(CC(=O)Nc2ccccc2OC)c1=O | / | 0% | 0%[59 µM] | 27% | / | 8%
CC(C)NC(=S)N/N=C1\CCCCC1C1CCCCC1 (centres undefined) | / | ? | 22µM* | -45% | -22% | ?
CSc1ccc(C(=S)N2CCN(C(c3ccccc3)c3ccccc3)CC2)cc1 | / | -31% | 10µM* | -39% | 35µM* | -37%
Cn1cnc(S(=O)(=O)N2CCC(C(=O)NCc3ccc(Cl)cc3)CC2)c1 | / | -3% | 10%[59 µM] | 30% | / | -7%
Cc1oc(C(=O)O)cc1CSCc1ccoc1C(=O)O | ? | ? | 45µM* | 13% | -4% | ?
Cn1cnc([N+](=O)[O-])c1Sc1ncnc2nc[nH]c12 | 15% | 3% | 16%[12.7 µM] | 21% | 79µM*! | -5%
CC(=O)Nc1cccc(NC(=O)CSc2ncc(-c3ccc(Cl)cc3)n2Cc2ccco2)c1 | -22%[11.4 µM] | ? | 13µM* | ? | ? | 13µM*
COc1cc(/C=C(\C#N)C(=O)Nc2cccc(C(=O)O)c2)ccc1OCc1ccc(F)cc1 | / | -29% | ? | 26% | 4% | -29%
COc1ccc(C(=O)Nc2nncs2)cc1S(=O)(=O)N1CC(c2ccccc2)CC1=O (centres undefined) | -1% | -13% | 50µM* | 55% | -14% | 4%
c1ccc(Cn2ncc3c(NCc4ccco4)ncnc32)cc1 | -7% | ? | 45µM* | 21% | -11% | 79µM*
O=C(NC1CC1)C1CC(=O)N(c2cccc(Cl)c2)C1 (centres undefined) | / | -3% | 25µM* | 43% | -7% | -38%
O=S(=O)(Nc1cccc2cccnc12)c1cccs1 | / | 79µM* | / | 29% | / | /
Cc1sc2ncn(CC(=O)NCCCN3CC(C)CC(C)C3)c(=O)c2c1S(=O)(=O)N1CC(C)CC(C)C1 (centres undefined) | / | -15% | 9% | -5% | 12% | 2%
CCCN(CCC)C(=O)c1c[nH]c2ccc(S(=O)(=O)N(C)c3ccc(OCC)cc3)cc2c1=O | / | -13% | -23%[59 µM] | 28% | / | 3%
COc1ccc(/C=N/NC(=O)c2nn(-c3ccc(Cl)cc3)c(=O)c3c(N)scc23)cc1 | / | -26% | ? | -15% | -27% | -32%
O=C(CCl)N1CCN(S(=O)(=O)c2ccc3ccccc3c2)CC1 | / | -27% | -17% | 41% | 14% | -18%
Cc1cccc(NC(=S)NCc2ccccn2)c1 | -5% | ? | 71µM* | 33% | -1% | -29%
